Compound activity (PubChem)
Most compounds without a hit are left out; they make up all but 7.5% or so of the library.
Rab9 promoter act: Rab9 promoter activation. AID 485297. hit rate 2.8% among 320,000. Potency, µM (series often up to 9.22 µM), usual class: activators. Huh7 Rab9 promoter-luciferase reporter, luminescence, 24 h; also: nearly all actives have a fitted effect of over 60% in size
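Huh7 cells stably carrying a Rab9 promoter-luciferase reporter, 1500 cells per well in OP-MEM I with 10% FBS, treated with compound 24 hours at 37C. Luciferase activity read by luminescence after 10 minutes with Amplite reagent.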
ELG1 genotoxic: genotoxicity induction in ELG1-luciferase HEK293T cells; HEK293T ELG1-luciferase reporter, luminescence, 16 h; Potency, µM (series often up to 46 µM), most hits filed as activators; hit rate 1.3% among 330,000; also: nearly all actives have a fitted effect of over 60% in size
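16 hr compound incubation (37 °C, 5% CO2) of HEK293T cells carrying luciferase-tagged ELG1; luciferase then measured by ONE-Glo luminescence after 30 min at RT.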
FLuc modulator: counter-screen for miR-21 project: firefly luciferase inhibitors or activators; hit rate 6.9% among 360,000; Potency, µM (top dose mostly 57.5 µM), actives largely listed as inhibitors; P08659; purified FLuc, Km substrates, luminescence inhibition; also: nearly all actives have a fitted effect of over 55% in size
Target sequence (P08659 whole entry, looked up): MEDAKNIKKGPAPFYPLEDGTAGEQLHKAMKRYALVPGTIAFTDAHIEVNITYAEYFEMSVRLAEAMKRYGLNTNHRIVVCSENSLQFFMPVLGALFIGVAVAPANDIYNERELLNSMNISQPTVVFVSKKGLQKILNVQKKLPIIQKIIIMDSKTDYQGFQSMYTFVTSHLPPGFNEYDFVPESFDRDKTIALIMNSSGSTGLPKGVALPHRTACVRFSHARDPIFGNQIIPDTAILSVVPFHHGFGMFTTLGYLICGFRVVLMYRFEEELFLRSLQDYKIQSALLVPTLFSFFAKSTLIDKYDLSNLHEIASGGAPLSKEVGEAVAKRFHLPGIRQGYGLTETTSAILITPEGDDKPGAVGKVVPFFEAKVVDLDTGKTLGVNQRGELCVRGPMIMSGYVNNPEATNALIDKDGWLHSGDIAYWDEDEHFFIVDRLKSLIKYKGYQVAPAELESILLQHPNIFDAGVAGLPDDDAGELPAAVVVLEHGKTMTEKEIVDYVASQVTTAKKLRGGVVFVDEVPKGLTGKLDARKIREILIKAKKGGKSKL
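Purified P. pyralis luciferase, 10 nM final, with Km-level 10 uM D-luciferin and 10 uM ATP in 50 mM Tris acetate pH 7.5, 10 mM Mg acetate, 0.01% Tween-20, 0.05% BSA; 6-point qHTS titration about 60 µM downward; luminescence read.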
KinaseGlo FLuc: counter-screen: inhibitors of Kinase-Glo firefly luciferase | Kinase-Glo luciferase, ATP luminescence, 8 min | Potency, µM (top dose mostly 38.3 µM), hits mostly inhibitors | hit rate 0.28% among 200,000 | AID 1379; also: nearly all actives have a fitted effect of over 60% in size
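Substrate mix (final 50 mM imidazole pH 7.2, 50 mM KCl, 7 mM MgCl2, 10 uM ATP, 0.01% Tween 20, 0.05% BSA) plus pin-tool compound, then Kinase-Glo detection mix; 8 min ambient, luminescence read.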
SMN2 splice enh: SMN2 splice variant enhancement; hit rate 2.8% among 210,000; HEK293 SMN2-luciferase splicing reporter, luminescence, 30-36 h; Potency, µM (top dose mostly 46.1 µM), most hits filed as activators; also: nearly all actives have a fitted effect of over 55% in size
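HEK293 cells carry an SMN2 minigene-luciferase reporter in which exon 7 inclusion puts luciferase in frame. Cells were seeded at 2000 cells/well, attached for 10-12 hours, then exposed to compounds for 30-36 hours at 37C before ONE-Glo luminescence.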
NPC1 prom act: NPC1 promoter activation. Huh7 NPC1 promoter luciferase reporter, 24 h. Potency, µM (doses to about 9.22 µM), actives largely listed as activators. hit rate 2.4% among 320,000. AID 485313; also: nearly all actives have a fitted effect of over 60% in size
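Stable NPC1-promoter luciferase Huh7 line; cpd (DMSO) 24 h, 37 °C, 5% CO2; Amplite luciferase reagent 10 min RT; luminescence readout. qHTS format.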
Numbers stand for hits; – = inactive; ? = inconclusive; · = no result given; [ ] = another dose, or the depositor's remark. Calls follow the shape of the dose curve; as a rule, active = well fitted curve in the direction sought with a large enough effect; inconclusive = small, poorly fitted or top-dose-only effect, or another doubt; inactive = no such curve, though single readings can be large; an effect the other way counts as inactive or inconclusive.

SMILES	Rab9 promoter act	ELG1 genotoxic	FLuc modulator	KinaseGlo FLuc	SMN2 splice enh	NPC1 prom act
CCc1ccc(CNC(=O)Cn2nc(C)c3nn(-c4ccc(Cl)cc4)c(C)c3c2=O)cc1	·	·	–	·	·	·
CCCNC(=O)COCc1cc(-c2ccc3c(c2)OCO3)on1	–	–	?	·	·	–
Brc1ccccc1/C=N/Nc1ccccn1	–	?	?	–	?	–
COc1ccc(-c2cc(C(F)(F)F)nc(SCC(=O)NCc3ccco3)n2)cc1OC	–	–	–	–	–	–
CC(=O)c1ccc(OCc2cc(C(=O)N3CC4C[C@@H]5CC3C[C@H](C4)C5)no2)cc1	3.2µM	?	9.5µM	·	·	2.5µM
CCC(=O)Nc1nc2cc(OC)ccc2s1	1.4µM	?	12µM	–	?	2.2µM
O=C(COc1ccc(Cl)cc1)N(Cc1ccco1)c1ccccn1	·	·	–	·	·	·
CCOC(=O)c1c(NC(=O)c2cc(=O)c3cc(Cl)ccc3o2)sc(C)c1C	·	·	–	·	–	·
CC(/C=C/c1ccc(N(C)C)cc1)=N/N=C1/NC(=O)CC(C(=O)Nc2ccc(Cl)cc2)S1 (stereo not drawn)	–	–	7.6µM	–	?	–
O=C(Nc1cccc(-c2nn[nH]n2)c1)c1cccs1	?	–	?	·	·	2.82µM
CCCCC/C=C\C/C=C\CCCCCCCCCC(=O)NCCCC(=O)O	·	·	·	–	–	·
O=C(c1ccccc1)N1CCCCCC1	–	–	–	–	–	–
Cc1cc(/C=N/Nc2nc(N)ncc2[N+](=O)[O-])c(C)n1-c1cccc(C(F)(F)F)c1	0.447µM	?	1.51µM	·	·	0.891µM
O=C(N/N=C/c1ccc(Br)s1)c1ccccn1	1.41µM	9.2µM	4.78µM	?	3.55µM	2.82µM
Nc1nc(N)c(S(=O)(=O)c2ccccc2)c(Nc2ccccc2)n1	·	·	–	·	–	·
O=c1cc(C(F)(F)F)[nH]c2ccc(OC(F)(F)F)cc12	–	–	21.3µM	·	·	–
Oc1ccc(-c2cn3c(n2)SCC3)cc1	–	–	?	–	–	–
O=C(c1cnn(-c2ccc(F)cc2)c1-n1cccc1)N1CCN(c2cccc(Cl)c2)CC1	·	·	–	·	·	·
COc1ccc(OCc2nnc(SCC(=O)Nc3cccc(C(C)=O)c3)o2)cc1	–	–	19µM	·	·	–
COc1ccc(-c2cc(C(=O)NCc3cccnc3)no2)cc1OC	–	–	–	–	–	–
COc1cccc(Cn2c(C3CC3)nc3ccc(NC(=O)c4ccco4)cc3c2=O)c1	–	–	–	–	–	–
CCCCNC(=O)c1c(C)oc2ncn(CC(C)C)c(=O)c12	·	·	–	·	·	·
Cc1ccc(-c2noc(-c3cccs3)n2)cc1	0.79µM	0.65µM	0.6µM	?	13µM	2.8µM
O=C(O)c1cc(-c2ccc3c(c2)OCO3)nc2ccc(Cl)cc12	–	–	2.4µM	·	·	–
COc1cc(NC(=O)c2cccs2)c(C(=O)OCC(=O)c2cc(C)n(-c3ccc(F)cc3)c2C)cc1OC	–	–	9.5µM	–	–	–
SMILES	Rab9 promoter act	ELG1 genotoxic	FLuc modulator	KinaseGlo FLuc	SMN2 splice enh	NPC1 prom act
COC(=O)c1ccc(NC(=O)CSc2nc3ccccc3c(=O)[nH]2)cc1	–	?	–	–	–	–
Cc1ccc(/C=C/C(=O)Nc2nccs2)o1	1.8µM	?	8.5µM	–	11µM	2.8µM
Cc1nc2cccnc2n1C1CCN(S(C)(=O)=O)CC1	·	·	–	·	·	·
C=CCNc1oc(/C=C/c2ccccc2)nc1C#N	2.2µM	?	4.8µM	–	11µM	2.5µM
O=C(Nc1ccc2c(c1)OCO2)C(c1ccc(Cl)cc1)N1CCC2(CC1)OCCO2 (stereo not drawn)	–	–	–	–	–	–
CC1CCCCN1C(=O)COC(=O)CNC(=O)c1sc2ccccc2c1Cl (stereo not drawn)	–	–	?	·	·	–
Cc1cc(NC(=O)c2n[nH]c(=O)c3ccccc23)ccc1Br	5.01µM	?	–	·	·	?
CCCn1cnc2cc(NCc3ccccn3)ccc21	3.2µM	?	12µM	–	13µM	3.2µM
Cc1c(Cl)cccc1-n1ncc(C(=O)NCc2cccs2)c1C1CCN(C(=O)OC(C)(C)C)CC1	·	·	–	·	·	·
CC1CCN(c2nc3ccc(C(=O)NCc4ccccc4)cc3s2)CC1	·	·	12µM	·	–	·
CCCCC(=O)NC(=S)Nc1cccc(C(=O)O)c1	–	–	24µM	–	·	–
O=C(Nc1ncc([N+](=O)[O-])s1)c1ccc2c(c1)OCO2	1.26µM	?	0.107µM	·	·	3.16µM
COc1cc(OC)c(NC(=O)c2ccc3c(c2)N(Cc2ccc(C)cc2)CCS3)cc1Cl	·	·	–	·	–	·
Cc1cc(C(F)F)n2nc(C(=O)Nc3sc4c(c3C(N)=O)CCC4)nc2n1	–	–	12µM	–	–	–
CCC/C=C(\CCC)C(NS(=O)(=O)CC12CCC(CC1=O)C2(C)C)c1ccc(C(=O)OC)cc1 (stereo not drawn)	·	·	·	–	–	·
O=C(NC(=S)Nc1cccc([N+](=O)[O-])c1)c1ccccc1	4µM	–	?	·	·	?
COc1ccc(-c2cc(C(=O)N3CCCc4ccccc43)no2)cc1OC	–	–	?	–	–	–
Cc1ccc(NC(=O)CSc2nnc3[nH]c(=O)cc(-c4ccccc4)n23)cc1Cl	·	·	0.675µM	·	·	·
CCOc1ccc2nc(NC(=O)Nc3ccccc3)sc2c1	1.4µM	?	0.85µM	–	11µM	?
O=C(N/N=C/c1ccc2c(c1)OCO2)C1COc2ccccc2O1 (stereo not drawn)	–	–	17µM	–	–	–
COc1ccc(N=Cc2c[nH][nH]c2=O)cc1	–[1.84 µM]	–	–	–	–	–
O=C(COc1ccc2c(c1)OCO2)Nc1cccc(F)c1	–	13µM	9.53µM	·	·	–
O=C(NNc1nc2ccccc2s1)c1ccccc1F	–	–	–	–	–	–
Cn1ccc(C(=O)Nc2sc3c(c2C(N)=O)CCCCC3)n1	0.501µM	0.461µM	0.601µM	·	·	1µM
CCOC(=O)Cn1cnc2c(cnn2-c2ccc(Cl)cc2)c1=O	?	–	?	·	·	–
SMILES	Rab9 promoter act	ELG1 genotoxic	FLuc modulator	KinaseGlo FLuc	SMN2 splice enh	NPC1 prom act
CC(=O)c1cccc(NC(=O)Cn2c(-c3cncs3)nc3ccccc32)c1	·	·	–	·	–	·
CCOc1ccc(OCCC(=O)OCC(=O)Nc2ccc3c(c2)OCO3)cc1	–	–	23.9µM	·	·	–
O=C(N/N=C/c1ccc([N+](=O)[O-])o1)c1ccc(NS(=O)(=O)c2cccs2)cc1	–	–	?	·	·	–
O=c1n(Cc2ccc(F)cc2Cl)c2ccccc2c2nc(-c3ccccc3)nn12	·	·	–	·	·	·
Cc1ccc(-c2cc(=O)c3ccccc3[nH]2)cc1	?	–	19µM	–	–	–
CCc1ccccc1OCC(=O)NC1CCCC1	–	–	–	–	–	–
N#CCCCS(=O)(=O)c1ccccc1	·	·	·	–	–	·
CCn1c(NCc2ccccc2Cl)nc2ccccc21	–	–	19µM	–	?	–
OCCN1CCN(C(c2ccccc2Cl)c2sc3nc(-c4ccco4)nn3c2O)CC1 (stereo not drawn)	·	·	–	·	·	·
COc1cc(/C=N/NC(=O)c2cccnc2)cc2c1OCO2	–	–	–	·	·	–
COc1ccc(-c2nc(CCNC(=O)c3cccs3)cs2)cc1	–	?	27µM	–	–	–
